In the library only some 4.1% were active in any assay of this set; here they are far more common.
hgDAF-12 ag – activates the H. glycines DAF-12 receptor ligand-binding domain; HEK293 GAL4-hgDAF12 UAS-luciferase reporter, agonist luminescence; normalized to butyrate control; activation, % at 6.8 µM; actives 1.8% (n = 370,000);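 active means activation above a cutoff set at the mean of all screened compounds plus 3 SD, cut at about 10% in these data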;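 further: 0% = DMSO wells and 100% = sodium butyrate wells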
DAX1 inh-1 – blocks DAX1 repression of SF-1 activated StAR promoter. HEK293T StAR-luciferase reporter, SF-1/DAX-1 repression relief. inhibition, % at 6.8 µM. actives 1.1% (n = 370,000);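 active means inhibition above the mean over all tested compounds plus 3 SD, cut at about 3.6% in these data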;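 further: 0% = DAX-1 cells with DMSO and 100% = cells lacking DAX-1 with DMSO; higher inhibition means more luminescence from relief of DAX-1 repression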
ssDAF-12 act – activates DAF-12 receptor from parasite S. stercoralis; HEK293 ssDAF-12/GRIP1 lit1-tk-luc reporter, luminescence; % of 3 µM dafachronic acid response; activation, % at 6.8 µM; actives 1% (n = 370,000); AID 652126;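 active means activation above the mean over all tested compounds plus 3 SD, cut at about 0.9% in these data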;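 further: 0% = DMSO-only wells and 100% = 3 µM delta7-dafachronic acid wells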
hcDAF12 agonist – activators of H. contortus DAF-12 nuclear receptor | HEK293 hcDAF-12 lit1-tk-luc reporter, luminescence; 0% DMSO, 100% Δ7-dafachronic acid | activation, % at 6.8 µM | actives 1.4% (n = 370,000);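 active means activation above the mean of all tested compounds plus 3 SD, cut at about 5.5% in these data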;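 further: 100% = response to 3 µM Δ7-dafachronic acid high control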
DAX1 inh-2 – inhibits human nuclear receptor DAX1 | actives 0.99% (n = 340,000) | HEK293 Gal4-DAX1 luciferase reporter, luminescence | P51843 | inhibition, % at 6.75 µM | AID 504766;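 active means inhibition above the mean over all tested compounds plus 3 SD, cut at about 4.2% in these data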;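 further: 0% = DAX1-transfected cells with DMSO and 100% = empty-vector control cells with DMSO; inhibition shows as a rise in luminescence from relieved DAX1 repression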
Target sequence (P51843 207-470 limits assumed): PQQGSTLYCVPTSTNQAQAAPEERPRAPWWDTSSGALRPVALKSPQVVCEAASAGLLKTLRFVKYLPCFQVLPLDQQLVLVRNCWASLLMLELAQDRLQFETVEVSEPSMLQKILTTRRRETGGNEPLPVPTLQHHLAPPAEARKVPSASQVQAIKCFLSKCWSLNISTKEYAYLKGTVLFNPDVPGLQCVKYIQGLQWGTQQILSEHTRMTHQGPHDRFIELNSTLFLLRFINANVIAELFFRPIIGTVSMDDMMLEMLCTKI
LXRb hcDAF ctr – counter-screen for hcDAF-12 agonists: agonists of human LXR-beta. shares compounds with hcDAF12 agonist. HEK293 Gal4-LXR tk-luc reporter, luminescence, 24 h; normalized: DMSO 0%, positive control 100%. activation, % at 6.8 µM. 3,400 tested, under 10 active. AID 743027;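 active means mean percent activation of the reporter above a cutoff set as the average over tested compounds plus their standard deviation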
Target sequence (P55055 whole entry, looked up, the tested form may be a part): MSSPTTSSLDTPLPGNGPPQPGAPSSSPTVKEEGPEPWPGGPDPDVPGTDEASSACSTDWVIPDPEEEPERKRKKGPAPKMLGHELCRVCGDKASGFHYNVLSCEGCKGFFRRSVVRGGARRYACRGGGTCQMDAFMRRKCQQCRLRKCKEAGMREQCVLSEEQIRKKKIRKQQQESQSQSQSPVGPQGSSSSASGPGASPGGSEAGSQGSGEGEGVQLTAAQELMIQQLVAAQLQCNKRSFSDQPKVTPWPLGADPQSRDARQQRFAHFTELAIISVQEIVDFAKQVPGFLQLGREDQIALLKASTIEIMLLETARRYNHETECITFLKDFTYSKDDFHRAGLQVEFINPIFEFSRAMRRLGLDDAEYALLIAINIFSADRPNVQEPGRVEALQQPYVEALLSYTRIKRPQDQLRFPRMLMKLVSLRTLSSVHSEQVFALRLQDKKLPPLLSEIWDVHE
hcDAF12 ag – confirmation of H. contortus DAF-12 agonists; shares compounds with hcDAF12 agonist; HEK293 hcDAF-12 lit1-tk-luc reporter, luminescence; % of Δ7-dafachronic acid response; activation, % at 6.8 µM; actives 61% (n = 3,400);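 active means mean activation across triplicate tests above the threshold derived from the earlier primary screen, cut at about 5.5% in these data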;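 further: 0% = DMSO only wells and 100% = 3 µM Δ7-dafachronic acid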
* marks the source's active call; other numbers are inactive results; nt = no result shown.

SMILES	hgDAF-12 ag	DAX1 inh-1	ssDAF-12 act	hcDAF12 agonist	DAX1 inh-2	LXRb hcDAF ctr	hcDAF12 ag
O=S1(=O)c2ccc(Br)cc2OC[C@H](Cc2ccccc2)N1Cc1cn(CCC2OCCCO2)nn1	2.0	0.3	-1.2	0.2	nt	nt	nt
O=C(c1cc(-c2ccc(Br)cc2)on1)N1CCOCC1	12.6*	2.9	0.4	7.2*	-0.5	1.4	4.9
CCN(CC)S(=O)(=O)c1ccc(-c2nnc3sc4cccc(C)c4n23)cc1	5.5	-0.2	0.6	7.1*	-2.5	-0.4	4.0
O=C(C(=O)N1CCOCC1)c1cn(CC(=O)N2CCc3ccccc3C2)c2ccccc12	-2.2	-1.0	-1.8	1.2	0.7	nt	nt
C#CCNC(=O)C[C@H]1C(=O)N(CCCOC)C2=CCCCC[C@]21C(=O)OC	-2.6	0.1	-0.9	0.8	nt	nt	nt
COc1ccc2c(c1)C1=NN(/C(C)=C/C(C)=O)C(c3ccc(F)cc3)C1CC2 (centres undefined)	5.6	0.5	1.3*	9.5*	1.1	0.4	5.7*
O=C(Nc1ccc(Cl)cc1Cl)c1ccc(Br)o1	8.3	1.0	0.1	8.2*	2.0	0.7	6.4*
COc1ccccc1Nc1nc(-c2cccs2)cs1	10.0	1.8	1.6*	8.2*	-0.5	1.8	16.0*
COc1ccc(OC)c(Nc2nc(-c3cccs3)cs2)c1	3.6	0.5	0.9*	7.4*	-0.6	-0.1	4.6
CCC1CCCCN1CCCNC(=O)Cn1c2ccccc2c2nc(=O)cc(C)n21 (centres undefined)	1.7	1.1	0.2	8.2*	0.1	-0.1	6.7*
CC1=NN(C(=O)c2nn(C)cc2Br)C(O)(C(F)(F)F)C1 (centres undefined)	10.3	1.7	-0.5	8.9*	0.3	-0.3	0.2
COc1ccc(C(=O)Nc2cc3c(cc2Cl)OCCCO3)cc1	9.9	2.3	-0.1	3.4	3.3	nt	nt
O=C(c1cc(-c2ccccc2Cl)on1)N1CCCC1	12.2*	3.0	0.9	8.6*	0.0	1.4	11.6*
COc1cc(OC)cc(-c2nc3cc(C)ccc3o2)c1	10.1	3.8*	2.3*	17.3*	2.2	0.8	12.6*
O=C(NN=C1C2CC3CC(C2)CC1C3)c1ccccc1O	0.1	1.6	-1.4	0.4	0.0	nt	nt
CC(C)C[C@H](NC1(C(=O)NCCc2c[nH]c3ccccc23)CCC1)C(=O)NCCCc1ccccc1	2.7	nt	-1.0	0.7	nt	nt	nt
CN1CCC(=NNC(=O)c2cc(-c3ccc(Cl)cc3)n[nH]2)CC1	7.5	1.3	-1.7	-1.3	1.3	nt	nt
C/C(=N/NC(=O)c1cccs1)c1cccs1	12.7*	1.8	0.4	6.9*	7.1*	0.6	3.8
CCOc1cc2c3c(c1)C1(C(=O)N3C(C)(C)CC2C)C(C#N)=C(N)N2C(=C1C#N)Nc1ccccc12 (centres undefined)	0.6	-0.5	-0.9	7.2*	-1.3	-0.3	-0.6
Oc1ccc(Br)cc1-c1cc(-c2ccccc2)n[nH]1	4.6	-0.1	1.6*	8.1*	-0.6	0.0	5.2
O=C(NC1CC1)c1cccc(-c2cncc3nccn23)c1	4.0	-0.3	-0.3	-1.2	nt	nt	nt
CCCC1CCC2(CC1)CCC2OC(=O)Nc1cccc(Cl)c1 (centres undefined)	4.1	nt	-0.9	-1.6	nt	nt	nt
O=c1[nH]c(-c2ccncc2)nc2ccccc12	3.1	0.3	-0.4	1.2	-0.6	nt	nt
Cn1c(-c2ccc3ccccc3n2)[n+](C)c2ccccc21	2.5	0.1	-1.2	10.1*	-1.2	0.1	2.4
Cc1ccc(CSc2nc3c(c(N(C)C)n2)CCCC3)cc1	3.5	-0.8	-1.9	-1.6	-0.3	nt	nt
SMILES	hgDAF-12 ag	DAX1 inh-1	ssDAF-12 act	hcDAF12 agonist	DAX1 inh-2	LXRb hcDAF ctr	hcDAF12 ag
O=C(CNS(=O)(=O)c1ccc(Cl)s1)N1CCN(c2ccccn2)CC1	-2.3	-1.1	-1.9	-2.6	nt	nt	nt
CC(C)C(=O)N1CCCCCCN1C(=O)C(C)C	-1.3	-0.9	-0.4	7.8*	4.4*	-0.2	-1.0
Cc1ccc(Cl)c2c(N=Nc3ccccc3)c(O)[nH]c12	5.9	0.8	0.9*	7.7*	6.3*	0.8	10.4*
CCn1c(=O)n(CC(=O)N2CCN(c3ccc(F)cc3)CC2)c(=O)c2ccccc21	-0.3	-0.1	-1.0	-0.6	nt	nt	nt
CC(C)Oc1ccc(C(=O)NC2CCCCC2)cc1	6.5	1.6	0.2	5.0	1.6	nt	nt
CCNC(=O)N(C)[C@H]1C[C@H]2c3[nH]c4cccc(-c5cccc(F)c5)c4c3CCN2C(=O)[C@H]1[C@H](C)O	6.2	-1.6	-1.6	-4.5	nt	nt	nt
CCN(CC)CCn1nc2c3c(cccc3c1=O)-c1ccccc1-2	-6.5	-2.9	22.6*	11.4*	-2.3	0.4	9.5*
N#C/C(=C\c1ccc[nH]1)C(=O)Nc1ccccc1Cl	5.0	2.6	1.2*	11.1*	1.9	0.9	11.7*
O=C(O)c1cc(-c2ccc(-c3ccc(F)cc3)o2)nc2ccccc12	11.1*	2.2	0.5	12.7*	0.5	0.7	6.8*
C/C(=N\NC(N)=O)c1ccc(-n2ccnc2)cc1	0.7	0.3	-1.2	-0.5	0.7	nt	nt
Cc1nc2ccc(OC(=O)c3ccccc3)cc2s1	2.7	-0.1	-1.1	-0.6	1.1	nt	nt
CC(C)(C)c1ccc(C(=O)NCC(=O)OCC(=O)N2CCN(S(=O)(=O)c3ccc(Cl)cc3)CC2)cc1	3.5	2.4	-0.3	14.6*	0.6	0.2	3.0
CC(C)(C)[C@@H]1/C(=C/C2CC2)N2C(=O)C[C@@H](c3ccccc3)N=C2N1Cc1ccc2c(c1)OCO2	-1.3	nt	-1.7	-1.9	nt	nt	nt
Cc1cccc(N=Nc2c(O)[nH]c3ccc(Br)cc23)c1	6.6	0.3	0.7	11.7*	1.1	0.2	6.3*
COC(=O)C[C@H]1CC[C@H]2[C@@H](COc3ccc(NC(=O)Nc4ccccc4)cc3C(=O)N2C)O1	0.6	0.0	-0.8	-2.0	nt	nt	nt
COc1ccc(CNC(=O)CN(C)S(=O)(=O)c2ccc(Br)s2)cc1	-0.3	-0.1	-1.1	-2.8	-1.1	nt	nt
COc1ccccc1N1C(=O)C(Cl)=C(Nc2ccccc2O)C1=O	-0.2	-0.1	1.5*	7.1*	1.1	0.0	2.6
COc1ccc(-n2ncc(N(C)n3cccc3)c(Cl)c2=O)cc1	11.8*	3.9*	0.0	6.8*	2.1	1.0	4.0
O=C(N/N=C/c1c[nH]c2ccccc12)C1CC1c1ccccc1 (centres undefined)	-1.9	-1.8	-1.3	9.2*	-1.4	-0.1	1.1
N/C(=N\C(=O)OCc1ccccc1)N(Cc1ccccc1)C(C#CC1=CCCCC1)Cc1ccccc1 (centres undefined)	-3.3	-0.4	-0.4	0.3	nt	nt	nt
O=c1c(=Nc2ccccc2O)c(=O)c2ccccc12	-0.2	-1.1	-0.9	8.3*	-0.2	0.7	5.4
Cn1cccc1C=NNC(=O)c1cc(-c2ccc(Cl)cc2)n[nH]1	4.4	0.3	-1.4	-1.1	nt	nt	nt

Compound activity deposited in PubChem by The Scripps Research Institute Molecular Screening Center.
